Holding throughout (assay): log2 fold change, soluble protein after heating vs DMSO (PISA); higher = thermal stabilisation; K562 lysate, 10 uM; active = over 0.2 and 3.5 SD of the protein, either way, in both replicates (recomputed)
Compound in one experiment: Cc1cn(-c2cc(NC(=O)c3ccc(C)c(Nc4nccc(-c5cccnc5)n4)c3)cc(C(F)(F)F)c2)cn1 [nilotinib]
An outline of the steps:
(§1)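 Thermal stability, expressed as log-two fold change relative to solvent controls, is given from duplicates. Crude K562 extract in PBS pH 7.4 with 1 mM MgCl2, at 1 mg/mL protein, was treated with 10 μM compound for 30 min and heated in aliquots for 3 min across 48°C-58°C. After pooling, adjustment to 0.5% NP-40 at 4°C and centrifugation at 21,000xg for 90 min, supernatant protein was measured by TMTpro 16plex LC-MS/MS with channel sums equalised.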

Compound in experiment [1]: Cc1nc(Nc2n[nH]c3c2CN(C(=O)N[C@H](CN(C)C)c2ccccc2)C3(C)C)c2sccc2n1
An outline of the steps:
as §1

Compound in a further experiment: Cc1nc(Nc2ncc(C(=O)Nc3c(C)cccc3Cl)s2)cc(N2CCN(CCO)CC2)n1 [dasatinib]
An outline of the steps:
as §1

Compound in experiment [2]: Cc1ncc(-c2ccnc(Nc3ccc(S(C)(=O)=O)cc3)n2)n1C(C)C
An outline of the steps:
as §1

Compound in experiment [3]: Cn1cc(-c2ccc3c(c2)CCN3C(=O)Cc2cccc(C(F)(F)F)c2)c2c(N)ncnc21
An outline of the steps:
as §1

Compound in another experiment: Cn1cc(CNCC2CCN(c3ncc(C(=O)NO)cn3)CC2)c2ccccc21 [quisinostat]
An outline of the steps:
as §1

Compound in a further experiment: Cn1cncc1[C@@](N)(c1ccc(Cl)cc1)c1ccc2c(c1)c(-c1cccc(Cl)c1)cc(=O)n2C [tipifarnib]
An outline of the steps: as §1

Compound in experiment [4]: NC(=O)Nc1cc(-c2cccc(F)c2)sc1C(=O)N[C@H]1CCCNC1
The method, boiled down: as §1

Compound in experiment [5]: NC(=O)c1cnc(N[C@@H]2CCCC[C@@H]2N)nc1Nc1cccc(-n2nccn2)c1
The method, boiled down:
as §1

Compound in experiment [6]: NC1(c2ccc(-c3nc4ccn5c(=O)[nH]nc5c4cc3-c3ccccc3)cc2)CCC1
An outline of the steps: as §1

Compound in experiment [7]: NCC(=O)Nc1ccc(-n2nc(C(F)(F)F)cc2-c2ccc3c(ccc4ccccc43)c2)cc1
The method, boiled down: as §1

Compound in a further experiment: O=C(CCCCCCC(=O)Nc1ccccc1)NO [vorinostat]
An outline of the steps: as §1

Compound in a further experiment: O=C(O)c1ccc2c(c1)nc(Nc1cccc(Cl)c1)c1ccncc12 [silmitasertib]
The method, boiled down:
as §1

Compound in experiment [8]: O=C1NC(=O)C(c2cnc3ccccn23)=C1c1cn2c3c(cc(F)cc13)CN(C(=O)N1CCCCC1)CC2
The method, boiled down: as §1

Compound in another experiment: c1cn2cc(-c3ccc4cn[nH]c4c3)nc(Nc3ccc(N4CCOCC4)cc3)c2n1 [entospletinib]
An outline of the steps:
as §1

The values that follow come from the supplement of paper PMC10849652.

Targets with a hit are over-represented here; the source holds about 8,800 in all. About 0.5% of all pairs of compound and target were hits. Unmarked numbers belong to inactive results.

UniProt P22102, sequence (P22102 whole entry, looked up): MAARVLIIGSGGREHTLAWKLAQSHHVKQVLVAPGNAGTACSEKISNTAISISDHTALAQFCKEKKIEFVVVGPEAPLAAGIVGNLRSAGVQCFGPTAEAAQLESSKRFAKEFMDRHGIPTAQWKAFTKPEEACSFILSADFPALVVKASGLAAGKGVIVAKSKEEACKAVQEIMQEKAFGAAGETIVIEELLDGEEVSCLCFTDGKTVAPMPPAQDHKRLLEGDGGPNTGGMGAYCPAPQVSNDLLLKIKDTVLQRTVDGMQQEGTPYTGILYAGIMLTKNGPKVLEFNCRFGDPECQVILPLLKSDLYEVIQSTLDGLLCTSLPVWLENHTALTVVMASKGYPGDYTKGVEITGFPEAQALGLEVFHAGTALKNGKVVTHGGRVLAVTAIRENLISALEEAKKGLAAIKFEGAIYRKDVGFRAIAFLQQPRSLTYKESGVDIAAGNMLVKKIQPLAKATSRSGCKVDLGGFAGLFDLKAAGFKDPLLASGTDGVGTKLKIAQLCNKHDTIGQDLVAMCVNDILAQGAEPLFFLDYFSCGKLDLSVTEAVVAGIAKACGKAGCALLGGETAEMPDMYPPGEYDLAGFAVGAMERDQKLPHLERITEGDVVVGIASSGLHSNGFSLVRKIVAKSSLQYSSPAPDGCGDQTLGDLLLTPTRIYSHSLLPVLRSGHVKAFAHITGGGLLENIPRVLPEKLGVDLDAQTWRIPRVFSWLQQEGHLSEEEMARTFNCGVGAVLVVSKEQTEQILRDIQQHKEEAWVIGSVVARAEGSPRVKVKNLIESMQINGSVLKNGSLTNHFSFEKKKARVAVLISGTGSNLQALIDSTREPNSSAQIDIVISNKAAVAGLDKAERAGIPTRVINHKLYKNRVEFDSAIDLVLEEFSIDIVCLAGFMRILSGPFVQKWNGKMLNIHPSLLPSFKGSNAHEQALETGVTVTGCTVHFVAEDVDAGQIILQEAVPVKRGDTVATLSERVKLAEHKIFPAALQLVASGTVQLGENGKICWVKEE
UniProt P22830, sequence (P22830 whole entry, looked up): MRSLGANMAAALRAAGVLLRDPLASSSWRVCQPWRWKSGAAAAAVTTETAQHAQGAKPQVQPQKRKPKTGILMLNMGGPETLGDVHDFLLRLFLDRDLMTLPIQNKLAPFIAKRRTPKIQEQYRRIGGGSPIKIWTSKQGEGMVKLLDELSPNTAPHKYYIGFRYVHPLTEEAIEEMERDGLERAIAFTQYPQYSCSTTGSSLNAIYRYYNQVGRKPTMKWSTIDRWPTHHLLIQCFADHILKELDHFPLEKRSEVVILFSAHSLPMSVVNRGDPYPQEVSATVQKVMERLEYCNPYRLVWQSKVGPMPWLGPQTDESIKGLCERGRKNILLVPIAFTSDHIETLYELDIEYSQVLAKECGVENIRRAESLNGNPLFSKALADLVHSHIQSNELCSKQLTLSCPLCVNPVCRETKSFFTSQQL
UniProt Q92562, sequence (Q92562 whole entry, looked up): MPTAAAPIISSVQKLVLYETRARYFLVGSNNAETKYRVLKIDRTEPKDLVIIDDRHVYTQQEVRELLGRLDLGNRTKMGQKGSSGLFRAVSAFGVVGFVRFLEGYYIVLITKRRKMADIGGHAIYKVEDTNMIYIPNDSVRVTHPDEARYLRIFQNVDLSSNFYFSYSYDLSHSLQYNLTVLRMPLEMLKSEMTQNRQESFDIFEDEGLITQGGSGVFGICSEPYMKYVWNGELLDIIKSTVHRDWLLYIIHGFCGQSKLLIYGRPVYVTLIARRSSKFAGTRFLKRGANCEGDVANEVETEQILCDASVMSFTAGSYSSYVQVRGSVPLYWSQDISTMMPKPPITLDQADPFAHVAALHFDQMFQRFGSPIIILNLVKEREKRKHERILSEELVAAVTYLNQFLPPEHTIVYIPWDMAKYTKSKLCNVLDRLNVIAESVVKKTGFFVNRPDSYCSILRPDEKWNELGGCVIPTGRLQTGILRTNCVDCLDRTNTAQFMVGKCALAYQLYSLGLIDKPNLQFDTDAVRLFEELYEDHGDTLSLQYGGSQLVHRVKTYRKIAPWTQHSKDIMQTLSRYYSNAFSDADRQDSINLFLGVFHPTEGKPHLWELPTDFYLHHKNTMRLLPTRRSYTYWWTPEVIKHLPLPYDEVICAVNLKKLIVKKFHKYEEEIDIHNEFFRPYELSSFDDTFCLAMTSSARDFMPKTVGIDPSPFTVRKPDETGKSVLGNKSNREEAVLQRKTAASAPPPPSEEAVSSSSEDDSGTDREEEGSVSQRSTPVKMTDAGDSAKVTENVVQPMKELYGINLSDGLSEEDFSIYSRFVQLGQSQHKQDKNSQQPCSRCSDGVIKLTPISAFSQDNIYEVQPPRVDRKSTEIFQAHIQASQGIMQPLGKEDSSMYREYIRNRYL
UniProt Q96F86, sequence (Q96F86 whole entry, looked up): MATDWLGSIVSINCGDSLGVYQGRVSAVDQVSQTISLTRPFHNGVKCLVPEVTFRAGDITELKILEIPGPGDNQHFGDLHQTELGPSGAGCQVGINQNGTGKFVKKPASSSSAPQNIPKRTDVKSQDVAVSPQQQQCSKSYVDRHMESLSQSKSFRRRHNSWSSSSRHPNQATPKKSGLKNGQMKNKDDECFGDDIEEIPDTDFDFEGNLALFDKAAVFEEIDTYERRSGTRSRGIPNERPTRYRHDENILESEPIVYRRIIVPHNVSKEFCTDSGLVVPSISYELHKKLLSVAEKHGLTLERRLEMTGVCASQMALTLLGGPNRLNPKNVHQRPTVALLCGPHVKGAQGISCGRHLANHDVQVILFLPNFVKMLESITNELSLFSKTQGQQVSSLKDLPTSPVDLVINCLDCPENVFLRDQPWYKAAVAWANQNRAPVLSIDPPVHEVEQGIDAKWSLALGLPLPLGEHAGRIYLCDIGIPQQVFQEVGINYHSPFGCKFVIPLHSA
UniProt Q9NZN4, sequence (Q9NZN4 whole entry, looked up): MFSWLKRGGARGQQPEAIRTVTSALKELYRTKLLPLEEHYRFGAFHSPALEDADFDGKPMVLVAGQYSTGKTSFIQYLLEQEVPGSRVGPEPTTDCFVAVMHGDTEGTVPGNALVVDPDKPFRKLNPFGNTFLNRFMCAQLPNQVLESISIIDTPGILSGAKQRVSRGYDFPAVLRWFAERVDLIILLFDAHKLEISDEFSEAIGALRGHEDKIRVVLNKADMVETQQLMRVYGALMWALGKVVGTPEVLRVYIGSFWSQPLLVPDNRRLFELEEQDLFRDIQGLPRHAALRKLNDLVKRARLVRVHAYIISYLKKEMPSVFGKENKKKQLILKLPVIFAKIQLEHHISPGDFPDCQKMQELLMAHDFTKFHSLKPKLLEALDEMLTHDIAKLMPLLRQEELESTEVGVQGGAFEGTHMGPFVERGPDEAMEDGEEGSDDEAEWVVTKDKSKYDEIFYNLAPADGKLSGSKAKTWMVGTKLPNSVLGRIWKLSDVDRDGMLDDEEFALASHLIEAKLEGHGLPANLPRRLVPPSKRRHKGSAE
UniProt P06733, sequence (P06733 whole entry, looked up): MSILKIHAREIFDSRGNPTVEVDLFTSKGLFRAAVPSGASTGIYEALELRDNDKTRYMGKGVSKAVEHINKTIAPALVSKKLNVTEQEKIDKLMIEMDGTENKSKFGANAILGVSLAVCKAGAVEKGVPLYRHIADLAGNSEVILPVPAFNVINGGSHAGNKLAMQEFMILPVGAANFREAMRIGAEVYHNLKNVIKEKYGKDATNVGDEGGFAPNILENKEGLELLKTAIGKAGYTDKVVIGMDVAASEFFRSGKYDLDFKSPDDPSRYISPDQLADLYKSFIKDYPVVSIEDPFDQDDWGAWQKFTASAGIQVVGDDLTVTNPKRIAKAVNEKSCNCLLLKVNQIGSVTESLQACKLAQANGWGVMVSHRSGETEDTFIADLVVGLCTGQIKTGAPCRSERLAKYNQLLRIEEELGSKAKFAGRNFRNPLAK
UniProt P34913, sequence (P34913 whole entry, looked up): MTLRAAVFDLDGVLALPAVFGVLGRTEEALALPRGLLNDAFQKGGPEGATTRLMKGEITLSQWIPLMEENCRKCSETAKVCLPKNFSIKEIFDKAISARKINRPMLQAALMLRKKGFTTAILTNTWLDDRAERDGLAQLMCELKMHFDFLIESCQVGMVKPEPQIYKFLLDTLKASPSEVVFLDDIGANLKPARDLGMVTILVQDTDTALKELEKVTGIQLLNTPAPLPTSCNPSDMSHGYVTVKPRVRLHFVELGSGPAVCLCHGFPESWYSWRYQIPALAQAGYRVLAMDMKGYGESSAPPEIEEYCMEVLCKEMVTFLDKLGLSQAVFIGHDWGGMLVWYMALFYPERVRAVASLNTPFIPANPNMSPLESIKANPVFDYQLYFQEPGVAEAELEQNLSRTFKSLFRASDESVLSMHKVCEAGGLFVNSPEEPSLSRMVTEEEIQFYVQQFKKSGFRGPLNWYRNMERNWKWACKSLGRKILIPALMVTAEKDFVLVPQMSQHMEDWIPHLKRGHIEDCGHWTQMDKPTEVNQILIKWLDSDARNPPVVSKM
UniProt Q9H4H8, sequence (Q9H4H8 whole entry, looked up): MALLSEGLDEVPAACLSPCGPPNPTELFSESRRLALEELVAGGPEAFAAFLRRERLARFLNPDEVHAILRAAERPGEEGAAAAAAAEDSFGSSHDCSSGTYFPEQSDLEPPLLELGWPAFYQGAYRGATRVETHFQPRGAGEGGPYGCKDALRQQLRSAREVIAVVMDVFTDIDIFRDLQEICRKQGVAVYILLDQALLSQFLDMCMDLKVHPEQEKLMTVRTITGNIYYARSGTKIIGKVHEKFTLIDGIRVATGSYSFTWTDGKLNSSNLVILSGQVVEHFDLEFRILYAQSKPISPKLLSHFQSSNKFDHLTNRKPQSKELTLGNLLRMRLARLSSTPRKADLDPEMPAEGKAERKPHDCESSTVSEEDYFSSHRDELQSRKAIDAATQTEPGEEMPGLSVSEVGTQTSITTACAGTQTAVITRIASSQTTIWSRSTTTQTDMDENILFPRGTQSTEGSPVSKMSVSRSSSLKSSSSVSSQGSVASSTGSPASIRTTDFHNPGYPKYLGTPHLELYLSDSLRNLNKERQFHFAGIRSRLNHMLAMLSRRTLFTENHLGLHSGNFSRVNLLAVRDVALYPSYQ

Take FECH isoform 2 (UniProt P22830): the log2 fold change in the experiment with nilotinib is 0.796; in experiment [1], 0; with dasatinib, 0.353; in experiment [2], 0.364; in experiment [3], 0.009; with quisinostat it was 0.333. Further, the log2 fold change was -0.007 with tipifarnib; -0.013 in experiment [4]; 0.139 in experiment [5]; 0.053 in experiment [6]; -0.185 in experiment [7]; -0.401 with vorinostat. Moreover, the log2 fold change with silmitasertib was -0.03; in experiment [8] it was -0.021; with entospletinib, 0.977.

Regarding ERAL1 (UniProt O75616), the log2 fold change is 0 in the experiment with nilotinib; -0.001 in [1]; 0.01 with dasatinib; 0.003 in experiment [2]; 0.018 in experiment [3]; -0.078 in the experiment with quisinostat. Besides, the log2 fold change with tipifarnib was -0.027; in [4] it was 0.083; in experiment [5], -0.052; in experiment [6], 0.008; in [7], -0.013; with vorinostat, -0.103. For the same target, the log2 fold change with silmitasertib is 0.044; in experiment [8], -0.044; in the experiment with entospletinib, -0.083.

In the case of FAM83D (UniProt Q9H4H8), the log2 fold change with nilotinib is -0.042; in experiment [1], 0.004; with dasatinib, -0.026; in [2], 0.008; in experiment [3] it was -0.033; in the experiment with quisinostat, -0.061. In addition, the log2 fold change is -0.02 with tipifarnib; -0.019 in experiment [4]; 0.05 in experiment [5]; 0.01 in [6]; 0 in [7]; -0.243 (active) with vorinostat. Also, the values for the log2 fold change (in the experiment with silmitasertib; in experiment [8]; with entospletinib) were 0.031, -0.004 and 0.021, respectively.

For FIG4 (UniProt Q92562), the log2 fold change in the experiment with nilotinib is -0.02; in experiment [1], 0.144; in the experiment with dasatinib it was -0.007; in [2], 0.08; in experiment [3], 0.145; with quisinostat, 0.077. Moreover, the log2 fold change with tipifarnib is -0.038; in experiment [4], 0.013; in experiment [5], -0.066; in experiment [6], 0.06; in experiment [7] it was -0.037; with vorinostat, -0.517 (active). Also, the log2 fold change with silmitasertib is 0.017; in experiment [8] it was 0.056; with entospletinib it was 0.052.

Regarding EPHX2 (UniProt P34913), the log2 fold change in the experiment with nilotinib was 0.097; in experiment [1] it was -0.036; with dasatinib it was 0.005; in [2] it was 0.027; in experiment [3], 0.007; with quisinostat it was 0.02. In addition, the log2 fold change with tipifarnib is 0.021; in experiment [4], -0.036; in experiment [5] it was -0.021; in [6] it was -0.015; in [7], 0.002; in the experiment with vorinostat, 0.243 (active). Further, the log2 fold change in the experiment with silmitasertib was 0.002; in experiment [8], -0.021; in the experiment with entospletinib, -0.058.

For the target GART (UniProt P22102), the log2 fold change with nilotinib was -0.006; in experiment [1], -0.024; with dasatinib, -0.022; in experiment [2], -0.011; in experiment [3] it was 0.01; with quisinostat, 0.025. Besides, the log2 fold change with tipifarnib was 0.011; in experiment [4], 0.015; in experiment [5] it was 0.007; in experiment [6], 0.006; in [7] it was 0.017; in the experiment with vorinostat it was -0.303 (active). For the same target, the log2 fold change in the experiment with silmitasertib was 0.006; in experiment [8], 0.003; with entospletinib, 0.012.

Consider EDC3 (UniProt Q96F86), for which the log2 fold change in the experiment with nilotinib was 0.045; in experiment [1], 0.016; with dasatinib it was -0.022; in [2] it was -0.031; in experiment [3], 0.004; with quisinostat, -0.006. The log2 fold change in the experiment with tipifarnib was -0.069; in [4] it was -0.019; in experiment [5], -0.014; in experiment [6], 0.017; in experiment [7] it was 0.02; with vorinostat, -0.277 (active). Also, the results for the log2 fold change (with silmitasertib; in [8]; with entospletinib) were 0, -0.026 and 0.013, respectively.

Consider EFCAB14 (UniProt O75071), for which the log2 fold change was -0.16 with nilotinib; 0.016 in experiment [1]; 0.049 with dasatinib; 0.001 in experiment [2]; -0.005 in [3]; -0.001 in the experiment with quisinostat. Also, the log2 fold change is 0.013 with tipifarnib; 0.053 in experiment [4]; -0.005 in [5]; 0.013 in experiment [6]; 0.039 in experiment [7]; 0.327 (active) with vorinostat. Besides, the values for the log2 fold change (in the experiment with silmitasertib; in experiment [8]; with entospletinib) were -0.054, 0.029 and 0.013, respectively.

For the target EHD2 (UniProt Q9NZN4), the log2 fold change with nilotinib is 0.007; in [1], -0.02; in the experiment with dasatinib, -0.018; in [2], 0.019; in [3], -0.084; in the experiment with quisinostat it was -0.074. Moreover, the log2 fold change with tipifarnib is -0.047; in experiment [4] it was 0.09; in experiment [5], 0.029; in experiment [6], -0.042; in experiment [7], 0.005; in the experiment with vorinostat, -0.282 (active). Further, the figures for the log2 fold change (with silmitasertib; in [8]; with entospletinib) were 0.073, 0.018 and 0.032, respectively.

On to ENO1 isoform 2 (UniProt P06733), for which the log2 fold change in the experiment with nilotinib is 0.01; in experiment [1], -0.009; in the experiment with dasatinib, 0.021; in [2], -0.036; in experiment [3], -0.012; in the experiment with quisinostat it was -0.038. For the same target, the log2 fold change was 0.035 with tipifarnib; -0.007 in experiment [4]; -0.008 in experiment [5]; 0.004 in experiment [6]; -0.008 in experiment [7]; 0.099 with vorinostat. Moreover, the log2 fold change with silmitasertib is 0.045; in [8] it was 0.005; with entospletinib, -0.05.
